Compound activity from PubChem BioAssay.
Rows were chosen to be rich in hits. Some 2.3% of all compounds tested hit in one or more screens of this group.
Giardia kill – Small Molecules that selectively kill Giardia lamblia: qHTS; Giardia lamblia trophozoite viability; activity change, % at 7.66 µM, hits read low; hit rate 0.15% among 340,000; AID 540267, 2011; in the data active means activity change below about -80%; inconclusive means between about -30% and that limit;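 further: parasites exposed to compound for two days anaerobically before the ATP read; on the % scale 0 is the no-effect control and ±100 the full control effect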
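Giardia lamblia trophozoites (100 cells/well) were incubated with compounds for 48 h at 37 deg C under anaerobic conditions. Viability was read as ATP content by one-step luminescence after 15-30 min at room temperature.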
FUS suppressor – qHTS for Suppressors of FUS Proteinopathy: Primary screen using FUS-linked yeast assay. S. cerevisiae FUS-expressing, growth rescue, OD600, 24 h. Potency, µM (titrated, usually from 76.6 µM), usual class: activators. hit rate 0.24% among 390,000;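 further: potency means the concentration at half of the fitted maximal effect; plate controls were DMSO vehicle for no effect and reference control for full effect; nearly all actives have a fitted effect of over 55% in size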
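Cultures pregrown in 2.5% raffinose medium are shifted to minimal medium containing 2% galactose to express toxic FUS. Compounds are tested at several concentrations. After 24hr at 30C, growth is quantified at 600 nm absorbance.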
ELG1 DNA repair – qHTS screen for small molecules that inhibit ELG1-dependent DNA repair in human embryonic kidney (HEK293T) cells expressing luciferase-tagged ELG1 | HEK293T ELG1-luciferase reporter, luminescence, 16 h; DNA damage induced by 5-fluorouridine | Potency, µM (top dose mostly 46.1 µM), without a hit: at the top dose activity change, negative = inhibition, actives largely listed as inhibitors | hit rate 2.3% among 330,000; further: potency means the concentration at half of the fitted maximal effect; on the % scale 0 is the no-effect control and ±100 the full control effect; nearly all actives have a fitted effect of over 55% in size
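Step one: seed 2,000 cells per well. Step two: pin-transfer compound or DMSO alongside 5-fluorouridine. Step three: incubate 16 hr, 37 °C, 5% CO2. Step four: add ONE-Glo, wait 30 min, read luminescence.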
TRPV1 PAM – HTS Assay for Compounds that Act as Potentiators of the Vanilloid Receptor 1 | TRPV1-expressing cells, Fluo-8 calcium influx, capsaicin EC20 potentiation | Transient receptor potential cation channel subfamily V member 1 (Homo sapiens), Q8NER1 | potentiation, % at 8.33 µM | hit rate 0.02% among 320,000; in the data active means potentiation above about 80%; inconclusive means between about 30% and that limit; further: 0% is about no effect
Target sequence (Q8NER1 whole entry, looked up): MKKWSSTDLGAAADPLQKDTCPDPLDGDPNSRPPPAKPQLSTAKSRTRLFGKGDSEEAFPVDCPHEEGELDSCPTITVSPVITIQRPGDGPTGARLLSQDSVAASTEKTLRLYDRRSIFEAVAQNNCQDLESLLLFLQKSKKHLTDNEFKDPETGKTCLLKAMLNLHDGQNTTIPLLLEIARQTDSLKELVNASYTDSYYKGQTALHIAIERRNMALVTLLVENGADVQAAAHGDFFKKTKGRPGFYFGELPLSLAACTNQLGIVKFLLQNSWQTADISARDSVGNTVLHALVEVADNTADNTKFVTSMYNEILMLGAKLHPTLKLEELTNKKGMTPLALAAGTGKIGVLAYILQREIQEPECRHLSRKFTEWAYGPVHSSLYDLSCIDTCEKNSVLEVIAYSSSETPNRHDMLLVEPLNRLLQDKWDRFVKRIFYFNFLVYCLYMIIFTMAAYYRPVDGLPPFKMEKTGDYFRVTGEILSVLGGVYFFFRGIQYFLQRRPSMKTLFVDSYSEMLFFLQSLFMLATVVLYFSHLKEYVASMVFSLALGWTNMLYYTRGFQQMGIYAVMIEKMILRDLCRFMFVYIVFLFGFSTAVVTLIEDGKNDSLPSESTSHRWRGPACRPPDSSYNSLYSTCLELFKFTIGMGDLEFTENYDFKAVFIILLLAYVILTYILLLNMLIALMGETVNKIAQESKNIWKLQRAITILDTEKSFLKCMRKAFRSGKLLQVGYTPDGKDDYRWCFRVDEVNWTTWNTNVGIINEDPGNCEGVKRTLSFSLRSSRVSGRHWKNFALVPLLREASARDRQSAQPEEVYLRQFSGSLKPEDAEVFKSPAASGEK
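Cells expressing TRPV1 were dye-loaded with Fluo-8 and read kinetically: 10 s baseline, 3 min after compound (agonist portion), then 2 min after EC20 capsaicin (allosteric enhancer portion). Calcium-bound dye fluorescence at 480/520 nm.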
TRPV1 agonist – HTS Assay for Compounds that Act as Agonists of the Vanilloid Receptor 1; Transient receptor potential cation channel subfamily V member 1 (Homo sapiens), Q8NER1; TRPV1-expressing cells, Fluo-8 calcium influx, agonist mode; activation, % at 8.33 µM; hit rate 0.19% among 320,000; AID 540275, 2011; in the data active means activation above about 80%; inconclusive means between about 30% and that limit; further: 0% is about no effect
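Fluo-8 calcium influx in TRPV1-expressing cells, kinetic read (ex 480/em 520 nm). Compound added and read 3 min for agonist activity, followed by capsaicin at EC20 final and 2 min further read for enhancement.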
Numbers without * were called inactive; i = inactive; ? = inconclusive; . = no result shown. Unless noted, the call rests on the fitted dose curve; in most records, active means well fitted curve in the direction sought with a large enough effect; inconclusive means small, poorly fitted or top-dose-only effect, or another doubt; inactive means no such curve, though single readings can be large; an effect the other way counts as inactive or inconclusive.

SMILES	Giardia kill	FUS suppressor	ELG1 DNA repair	TRPV1 PAM	TRPV1 agonist
CCOc1ccccc1CNC(=O)CN1C(=O)CCCc2ccccc21	.	i	.	.	.
O=C(Nc1nc2cc(Cl)ccc2s1)C1CCCN(S(=O)(=O)c2cccc3cccnc23)C1 (configuration not stated)	-24	i	16µM*	?	-1
Cc1cccc(OCc2n(CC(=O)OC3CC(C)CCC3C(C)C)c3ccccc3[n+]2C)c1 (configuration not stated)	-4	i	?	-9	10
COc1ccc(NC(=O)N(Cc2cccs2)Cc2cc3cc4c(cc3[nH]c2=O)OCO4)cc1	.	.	21µM*	12	-2
COc1ccccc1OCC(=O)N/N=C/C=C/c1ccc([N+](=O)[O-])o1	?	.	?	-4	4
CCOC(=O)[C@@H]1[C@H]2COc3ccc(Br)cc3[C@H]2N2C(=O)N(c3ccc(C)cc3)C(=O)[C@]12C	-27	22µM*	-2%	4	1
COC(=O)c1ccc(NC(=O)CC2C(=O)N(c3ccccc3)C(=O)N2Cc2cccs2)cc1 (configuration not stated)	.	i	.	.	.
COc1cccc(N2CCN(c3nc(C)cc(=O)[nH]3)CC2)c1	-10	i	-7%	-11	97*
CCCCCCCCN1C(=O)[C@H](CC(=O)N2CCCC2)C[C@@]2(C(=O)OC)CCCCC=C12	.	6.3µM*	.	.	.
COc1ccc(CCNC(=O)c2ccc(CNc3nc(=S)[nH]c4ccccc34)cc2)cc1OC	14	i	15µM*	1	-1
CCCCNc1c(-c2ccc(OC)c(SC(C)CC)c2)nc2ccc(Cl)cn12 (configuration not stated)	2	?	-20%	.	.
Cc1cccc(C(=O)n2nc(-c3ccco3)nc2NCc2ccccc2)c1	.	i	.	.	.
CCCn1c(N)c(C(=O)CN(C)CC(=O)Nc2ccccc2C(F)(F)F)c(=O)[nH]c1=O	6	i	9.2µM*	1	2
O=C(Nc1ccc2[nH]c(=O)c(=O)[nH]c2c1)c1cccc(F)c1	.	i	.	.	.
O=C(Nc1cc(Cl)cc(Cl)c1)c1ccc(F)c(S(=O)(=O)N2CCN(c3ccccc3F)CC2)c1	.	i	.	.	.
O=C(c1ccc(F)cc1)C1CCN(C(=S)Nc2ccc(F)cc2)CC1	-17	i	10µM*	-11	17
CCc1ccc(OCC(=O)Nc2ccc(S(=O)(=O)N3CCCC3)cc2)c(Br)c1	4	i	3%	11	3
O=C(NCC(c1ccc2c(c1)OCO2)N1CCOCC1)c1ccc(F)cc1 (configuration not stated)	.	i	.	.	.
CCO[C@H]1OC(C(=O)N2CCN(Cc3ccc4c(c3)OCO4)CC2)=C[C@@H](c2csc3ccccc23)[C@@H]1CCCO	17	i	?	16	?
COc1ccc(/C=N/Nc2cc(C)nc(N3CCOCC3)n2)cc1OC	-7	i	3%	8	-3
CCCCC(=O)Nc1ccc(NC(=O)c2ccccc2OC)cn1	9	i	18µM*	-11	0
O=C(Cn1cc(C(F)(F)F)ccc1=O)N/N=C/c1ccc(F)cc1	2	i	-7%	-23	-1
Cc1cccc(NC(=O)c2ccc([N+](=O)[O-])o2)c1C	-97*	i	7%	1	1
COc1cccc(-c2csc(N3CCN(C(=O)Nc4ccc(Cl)cc4)CC3)n2)c1	15	i	?	-2	?
CCNC(=O)c1nn(-c2ccccc2C)nc1CO	.	i	.	.	.
Cc1ccc(C)c(S(=O)(=O)/N=C2\C=C(NS(=O)(=O)c3ccccc3)C(=O)c3ccccc32)c1	-12	i	23µM*	10	-3
CCCCCCSc1ccc(-c2nc3ccc(C)cn3c2NCc2ccccc2)cc1OC	-10	?	?	24	?
C[C@@]12C(=O)OC(=O)[C@]1(C)C1CCC2O1	-94*	i	?	-1	0
